Measured values from PubChem BioAssay.
The source made the active and inactive calls.

What was measured:
[1] = tested on: Plasmodium falciparum Sir2 (PF13_0152, Sir2A); assay: Plasmodium falciparum Sir2A binding compounds – biochemical, small-molecule microarray, 635 nm fluorescence, primary screen (AID 1098); settings: fluorescence 635 nm, higher = more signal;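 note: score merges spot fluorescence intensity with its signal-to-noise ratio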
[2] = probe aDKK1 binding to arrayed compounds – biochemical, biotinylated probe, 635/667 nm fluorescence, primary screen (AID 1099); settings: small-molecule microarray, higher = more signal;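 note: score merges 667nm spot fluorescence with signal to noise across triplicate slides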
[3] = probe aCHRDL2 binding to arrayed compounds – biochemical, biotinylated probe, 635/667 nm fluorescence, primary screen (AID 1100); settings: small-molecule microarray, higher = more signal
[4] = change in splice reporter luminescence, either direction, cell-based, HEK293, spliceosome inhibition project, primary screen (AID 1101); settings: HEK293 splicing luciferase reporter, 24 h, higher = more signal, called active from +8 up or from −8 down;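 note: HEK293 cells carrying a splicing-competent luciferase reporter gene; test concentration not given here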
[5] = target: Fibroblast growth factor 10 (Homo sapiens) (UniProt O15520); assay: compounds binding fibroblast growth factor 10 – biochemical, small-molecule microarray, 635 nm fluorescence, primary screen (AID 1102); settings: FGF10 binding, fluorescence 635 nm, higher = more signal
Sequence of Fibroblast growth factor 10 (Homo sapiens) (O15520 whole entry, looked up): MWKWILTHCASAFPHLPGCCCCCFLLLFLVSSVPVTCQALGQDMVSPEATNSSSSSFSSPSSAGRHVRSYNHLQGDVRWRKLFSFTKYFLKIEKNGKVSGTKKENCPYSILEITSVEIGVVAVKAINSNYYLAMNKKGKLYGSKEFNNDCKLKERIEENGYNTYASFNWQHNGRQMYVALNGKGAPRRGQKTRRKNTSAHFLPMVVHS

[6] = tested on: glycogen synthase kinase-3 (GSK3A per assay name; protocol says GSK3B); assay: compounds binding glycogen synthase kinase-3 – biochemical, small-molecule microarray, 635 nm fluorescence, GSK3A, primary screen (AID 1103); settings: fluorescence 635 nm, higher = more signal; note: the record names both GSK3A and GSK3B
[7] = target: Epidermal growth factor receptor (Homo sapiens) (UniProt P00533); assay: compounds binding epidermal growth factor receptor – biochemical, small-molecule microarray, 635 nm fluorescence, primary screen (AID 1104); settings: EGFR binding, higher = more signal;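 note: score merges 667 nm emission intensity with spot signal to noise over triplicate slides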
Sequence of Epidermal growth factor receptor (Homo sapiens) (P00533 whole entry, looked up): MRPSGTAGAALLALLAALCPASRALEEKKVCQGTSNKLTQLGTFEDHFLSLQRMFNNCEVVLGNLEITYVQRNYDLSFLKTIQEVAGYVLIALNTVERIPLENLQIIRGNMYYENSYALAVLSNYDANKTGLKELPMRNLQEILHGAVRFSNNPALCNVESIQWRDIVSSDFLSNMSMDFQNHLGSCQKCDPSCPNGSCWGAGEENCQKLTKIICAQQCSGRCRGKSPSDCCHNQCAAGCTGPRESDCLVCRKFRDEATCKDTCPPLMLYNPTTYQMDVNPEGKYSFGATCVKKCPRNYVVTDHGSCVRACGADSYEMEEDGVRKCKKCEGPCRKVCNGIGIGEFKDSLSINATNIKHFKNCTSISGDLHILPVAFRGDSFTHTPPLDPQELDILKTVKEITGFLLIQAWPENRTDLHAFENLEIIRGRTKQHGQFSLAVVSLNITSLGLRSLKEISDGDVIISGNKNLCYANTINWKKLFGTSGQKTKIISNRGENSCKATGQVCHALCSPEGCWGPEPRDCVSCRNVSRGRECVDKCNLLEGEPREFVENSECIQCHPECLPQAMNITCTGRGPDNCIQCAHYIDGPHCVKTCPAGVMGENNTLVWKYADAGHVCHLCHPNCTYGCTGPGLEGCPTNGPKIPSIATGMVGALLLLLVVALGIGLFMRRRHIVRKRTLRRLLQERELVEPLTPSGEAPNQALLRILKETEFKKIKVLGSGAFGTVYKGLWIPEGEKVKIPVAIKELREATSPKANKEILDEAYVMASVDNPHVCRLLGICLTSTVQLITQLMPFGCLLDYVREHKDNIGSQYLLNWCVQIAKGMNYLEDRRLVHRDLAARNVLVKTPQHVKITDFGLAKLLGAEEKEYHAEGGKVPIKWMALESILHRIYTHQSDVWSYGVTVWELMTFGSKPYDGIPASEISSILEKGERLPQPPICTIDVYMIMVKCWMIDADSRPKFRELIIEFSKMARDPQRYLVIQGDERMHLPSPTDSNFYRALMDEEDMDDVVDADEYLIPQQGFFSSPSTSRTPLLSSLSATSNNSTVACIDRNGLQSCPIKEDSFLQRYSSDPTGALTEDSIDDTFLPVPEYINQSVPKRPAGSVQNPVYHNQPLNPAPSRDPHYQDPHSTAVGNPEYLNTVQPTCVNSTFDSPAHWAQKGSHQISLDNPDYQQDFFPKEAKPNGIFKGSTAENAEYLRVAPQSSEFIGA

[8] = target: Follistatin-related protein 3 (Homo sapiens) (UniProt O95633); assay: compounds binding follistatin-related protein 3 – biochemical, small-molecule microarray, 635 nm fluorescence, primary screen (AID 1105); settings: FSTL3 binding, higher = more signal;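 note: score merges emission near 667 nm and signal to noise per printed spot across three slides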
Sequence of Follistatin-related protein 3 (Homo sapiens) (O95633 whole entry, looked up): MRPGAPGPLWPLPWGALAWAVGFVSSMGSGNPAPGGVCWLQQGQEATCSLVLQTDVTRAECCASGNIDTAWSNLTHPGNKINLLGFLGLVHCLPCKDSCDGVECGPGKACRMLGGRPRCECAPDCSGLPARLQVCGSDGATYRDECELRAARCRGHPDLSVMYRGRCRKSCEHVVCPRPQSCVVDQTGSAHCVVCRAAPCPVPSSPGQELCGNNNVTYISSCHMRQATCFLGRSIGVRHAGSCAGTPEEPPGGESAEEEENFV

[9] = target: Dickkopf-related protein 1 (Homo sapiens) (UniProt O94907); assay: small molecules binding DKK1 protein – biochemical, small-molecule microarray, 635 nm fluorescence scan, primary screen (AID 1106); settings: higher = more signal;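 note: score merges emission near 667 nm with signal to noise over three replicate slides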
Sequence of Dickkopf-related protein 1 (Homo sapiens) (O94907 whole entry, looked up): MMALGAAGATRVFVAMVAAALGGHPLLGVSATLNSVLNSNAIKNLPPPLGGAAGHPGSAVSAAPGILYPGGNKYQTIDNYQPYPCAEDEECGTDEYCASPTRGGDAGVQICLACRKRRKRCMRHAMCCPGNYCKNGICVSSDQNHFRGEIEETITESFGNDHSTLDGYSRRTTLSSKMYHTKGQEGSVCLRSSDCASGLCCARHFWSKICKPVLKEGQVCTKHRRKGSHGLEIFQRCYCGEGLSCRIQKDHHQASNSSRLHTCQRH

[10] = tested on: Inhibin beta A chain (activin A); assay: small molecules binding activin A – biochemical, small-molecule microarray, 635 nm fluorescence scan, primary screen (AID 1107); settings: INHBA, higher = more signal;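 note: mouse activin A protein probed at 4.33 µg/mL on printed slides; score merges bound-protein fluorescence near 667 nm with spot signal-to-noise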
[11] = tested on: Human papillomavirus type 1a protein E7 (residues 44-93); assay: small molecules binding HPV E7 44-93 – biochemical, small-molecule microarray, residues 44-93, 635 nm fluorescence, primary screen (AID 1108); settings: fluorescence 635 nm, higher = more signal;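 note: E7 fragment applied at 1 µg/mL in TBST for 1 h at 4 C; score combines spot fluorescence with its signal to noise ratio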
[12] = hepatitis C replication reporter changes, two-sided – Huh7 cells, luciferase reporter, HCV replication inhibitor project, primary screen (AID 1109); settings: Huh7 HCV replicon luciferase reporter, 48 h; higher = more signal;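 note: huh7 hepatoma cells harbouring a luciferase neomycin HCV replicon reporter; luciferase luminescence as measure of HCV replicon replication; test concentration not given here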
[13] = target: Left-right determination factor 2 (Homo sapiens) (UniProt O00292); assay: small molecules binding LEFTY2 protein – biochemical, small-molecule microarray, 635 nm fluorescence scan, primary screen (AID 1110); settings: higher = more signal
Sequence of Left-right determination factor 2 (Homo sapiens) (O00292 whole entry, looked up): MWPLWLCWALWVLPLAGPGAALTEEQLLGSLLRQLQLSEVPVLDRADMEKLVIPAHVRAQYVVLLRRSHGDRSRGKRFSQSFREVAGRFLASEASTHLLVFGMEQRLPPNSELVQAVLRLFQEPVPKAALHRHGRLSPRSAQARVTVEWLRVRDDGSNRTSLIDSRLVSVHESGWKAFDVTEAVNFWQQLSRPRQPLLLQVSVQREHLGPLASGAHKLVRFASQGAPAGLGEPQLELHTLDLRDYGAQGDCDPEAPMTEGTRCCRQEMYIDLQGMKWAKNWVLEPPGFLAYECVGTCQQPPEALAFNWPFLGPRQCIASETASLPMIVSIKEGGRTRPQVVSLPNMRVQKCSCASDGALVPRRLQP

[14] = target: Calmodulin-1 (Homo sapiens) (UniProt P0DP23); assay: small molecules binding calmodulin-1 with EGTA – biochemical, small-molecule microarray, Cy5-labelled CALM1, profiling panel (AID 1111); settings: Cy5-CALM1 binding fluorescence, higher = more signal;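 note: labelled calmodulin applied in Tris saline Tween buffer holding calcium plus EGTA and DTT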
[15] = target: Calmodulin-1 (Homo sapiens) (UniProt P0DP23); assay: small molecules binding Ca-loaded calmodulin-1 – biochemical, small-molecule microarray, Cy5-labelled CALM1, plus calcium, artefact control for SMM control-protein annotation, profiling panel (AID 1112); settings: Cy5-CALM1 binding fluorescence, higher = more signal;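 note: score merges spot fluorescence with signal to noise from triplicate slides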
[16] = probe aWnt5a binding to arrayed compounds – biochemical, biotinylated probe, 635/667 nm fluorescence, primary screen (AID 1113); settings: small-molecule microarray, higher = more signal;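 note: score merges 667 nm fluorescence intensity with signal-to-noise per printed feature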
[17] = probe aShh binding to arrayed compounds – biochemical, biotinylated probe, 635/667 nm fluorescence, primary screen (AID 1114); settings: small-molecule microarray, higher = more signal;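 note: probe is biotin-labelled aShh protein from a stem cell growth factor screen; measures binding of labelled protein to compounds printed on the slide; score merges feature fluorescence at 667 nm with signal-to-noise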
[18] = probe aNog binding to arrayed compounds – biochemical, biotinylated probe, 635/667 nm fluorescence, primary screen (AID 1115); settings: small-molecule microarray, higher = more signal;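 note: probe is biotinylated aNog protein used at 0.15 µg/mL for 1 h at 4 C; z-score combines 667 nm fluorescence of each spot with its signal to noise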
[19] = target: Torsin-1A-interacting protein 1 (Homo sapiens) (UniProt Q5JTV8); assay: compound microarray binding of lysate hLAP1 – cell lysate, small-molecule microarray, COS7 lysate, 635/667 nm fluorescence, primary screen (AID 1116); settings: 635 nm fluorescence, higher = more signal
Sequence of Torsin-1A-interacting protein 1 (Homo sapiens) (Q5JTV8 whole entry, looked up): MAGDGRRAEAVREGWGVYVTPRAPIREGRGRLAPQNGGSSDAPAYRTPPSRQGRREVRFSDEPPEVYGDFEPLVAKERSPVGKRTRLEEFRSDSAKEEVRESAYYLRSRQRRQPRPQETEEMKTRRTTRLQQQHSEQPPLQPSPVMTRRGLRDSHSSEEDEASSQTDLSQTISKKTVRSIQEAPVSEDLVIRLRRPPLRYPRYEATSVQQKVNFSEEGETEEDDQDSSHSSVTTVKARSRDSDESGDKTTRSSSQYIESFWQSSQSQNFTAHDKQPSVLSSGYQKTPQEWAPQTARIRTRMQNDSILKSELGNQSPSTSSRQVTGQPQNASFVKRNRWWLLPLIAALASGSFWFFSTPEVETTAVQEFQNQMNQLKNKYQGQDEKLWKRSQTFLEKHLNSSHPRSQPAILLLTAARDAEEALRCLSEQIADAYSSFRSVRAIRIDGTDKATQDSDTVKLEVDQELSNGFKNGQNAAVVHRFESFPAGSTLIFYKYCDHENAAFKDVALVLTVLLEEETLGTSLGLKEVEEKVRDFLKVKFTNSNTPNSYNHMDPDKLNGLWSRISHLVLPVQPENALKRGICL

[20] = target: Alpha-bungarotoxin (Bungarus multicinctus) (UniProt P60615); assay: compounds binding labelled alpha-BTX control protein – biochemical, small-molecule microarray, Alexa647 label, 635/667 nm fluorescence, artefact control for SMM control protein annotation, profiling panel (AID 1117); settings: alpha-BTX-A647 binding fluorescence, higher = more signal
Sequence of Alpha-bungarotoxin (Bungarus multicinctus) (P60615 whole entry, looked up): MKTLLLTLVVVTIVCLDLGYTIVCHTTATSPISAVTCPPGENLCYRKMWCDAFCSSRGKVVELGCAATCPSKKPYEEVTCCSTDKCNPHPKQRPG

NCCCCCCNC(=O)[C@@H]1C[C@@H]2C(=O)N[C@@H](CCCCN)C(=O)N2[C@@H]1c1cccc(OCCO)c1
composite z-score [1]: 1.85
composite z-score [2]: 0.772
composite z-score [3]: 1.14
z-score [4]: -0.615 (inactive)
composite z-score [5]: 0.243
composite z-score [6]: 0.543
composite z-score [7]: 0.412
composite z-score [8]: 0.171
composite z-score [9]: 1.64
composite z-score [10]: 0.702
composite z-score [11]: 1.32
z-score [12]: -0.661
composite z-score [13]: 1.1
composite z-score [14]: 1.02
composite z-score [15]: 1.2
composite z-score [16]: 0.188
composite z-score [17]: 1.05
composite z-score [18]: 2.03
composite z-score [19]: 0.882
composite z-score [20]: 0.933

[N-]=[N+]=NCc1ccccc1[C@H]1OC(c2ccc(OCCCO)cc2)=N[C@@]1(CCS(=O)(=O)c1ccccc1)C(=O)N1CCCCC1
composite z-score [1]: 1.15
composite z-score [2]: 1.05
composite z-score [3]: 1.42
z-score [4]: -0.33 (inactive)
composite z-score [5]: 0.644
composite z-score [6]: 1.28
composite z-score [7]: 0.169
composite z-score [8]: 0.909
composite z-score [9]: -0.202
composite z-score [10]: 1.57
composite z-score [11]: -0.695
z-score [12]: -1.11
composite z-score [13]: 0.651
composite z-score [14]: 2.25
composite z-score [15]: 0.735
composite z-score [16]: 0.16
composite z-score [17]: 0.385
composite z-score [18]: 1.15
composite z-score [19]: 1.22
composite z-score [20]: 2.96

CC(c1ccccc1)C(O)C1C=CC2C(=O)N(c3ccccc3)C(=O)C2N1Nc1ccc([N+](=O)[O-])cc1 (stereo not given)
composite z-score [1]: 1.38
composite z-score [2]: 0.831
composite z-score [3]: 0.862
z-score [4]: -0.43 (inactive)
composite z-score [5]: 0.781
composite z-score [6]: 1.3
composite z-score [7]: 0.424
composite z-score [8]: 1.23
composite z-score [9]: -0.405
composite z-score [10]: 0.854
composite z-score [11]: 1.46
z-score [12]: -0.0504
composite z-score [13]: 0.365
composite z-score [14]: 0.93
composite z-score [15]: 0.328
composite z-score [16]: -0.001
composite z-score [17]: -0.0146
composite z-score [18]: 0.457
composite z-score [19]: 0.464
composite z-score [20]: 1.53

CC(C)OC(=O)C=C1C[C@@H](c2ccc(C(F)(F)F)cc2)O[C@@H](c2ccc(C(F)(F)F)cc2)O1
composite z-score [1]: 1.12
composite z-score [2]: 0.164
composite z-score [3]: 0.492
z-score [4]: -1.55 (inactive)
composite z-score [5]: 0.158
composite z-score [6]: 0.485
composite z-score [7]: -0.765
composite z-score [8]: 0.0144
composite z-score [9]: -0.899
composite z-score [10]: -0.522
composite z-score [11]: 1.44
z-score [12]: -0.512
composite z-score [13]: -0.467
composite z-score [14]: 0.808
composite z-score [15]: 0.776
composite z-score [16]: -0.0643
composite z-score [17]: 0.536
composite z-score [18]: -0.261
composite z-score [19]: 2.25
composite z-score [20]: 1.83

NC(=O)NCC#Cc1ccc2c(c1)[C@]1(C(=O)N2)[C@H](C(=O)NC[C@H](O)c2ccccc2)[C@H]2C(=O)O[C@H](c3ccccc3)[C@H](c3ccccc3)N2[C@@H]1c1ccc(OCCO)cc1
composite z-score [1]: 0.0395
composite z-score [2]: 0.72
composite z-score [3]: 0.879
z-score [4]: 0.822 (inactive)
composite z-score [5]: 0.566
composite z-score [6]: 0.0382
composite z-score [7]: -0.464
composite z-score [8]: 0.0489
composite z-score [9]: -0.246
composite z-score [10]: 1.04
composite z-score [11]: 1.25
z-score [12]: -1.22
composite z-score [13]: -0.461
composite z-score [14]: 0.616
composite z-score [15]: 0.541
composite z-score [16]: -0.143
composite z-score [17]: -0.0769
composite z-score [18]: -0.418
composite z-score [19]: 0.863
composite z-score [20]: 1.43

COc1cc2c(cc1OC)CN(C(=O)[C@@H]1[C@H]3C(=O)O[C@H](c4ccccc4)[C@H](c4ccccc4)N3[C@H](c3ccc(OCCO)cc3)[C@@]13C(=O)Nc1ccc(C#CC4(O)CCCCCC4)cc13)CC2
composite z-score [1]: 1.21
composite z-score [2]: 0.7
composite z-score [3]: -0.386
z-score [4]: -1.38 (inactive)
composite z-score [5]: 1.47
composite z-score [6]: 1.3
composite z-score [7]: 0.741
composite z-score [8]: 1.11
composite z-score [9]: 0.698
composite z-score [10]: 0.282
composite z-score [11]: 1.34
z-score [12]: -1.34
composite z-score [13]: 0.866
composite z-score [14]: 1.52
composite z-score [15]: -0.225
composite z-score [16]: 0.0596
composite z-score [17]: 0.0985
composite z-score [18]: -0.111
composite z-score [19]: 1.37
composite z-score [20]: 1.69

CCCNC(=O)[C@@H]1c2ccccc2C(=O)N(C(C)C)[C@H]1c1ccc(CO)cc1
composite z-score [1]: 0.32
composite z-score [2]: 0.02
composite z-score [3]: 0.933
z-score [4]: 0.844 (inactive)
composite z-score [5]: -0.342
composite z-score [6]: -0.307
composite z-score [7]: -0.87
composite z-score [8]: -0.961
composite z-score [9]: -0.375
composite z-score [10]: 0.534
composite z-score [11]: 0.123
z-score [12]: -0.362
composite z-score [13]: -0.378
composite z-score [14]: -0.193
composite z-score [15]: 0.0439
composite z-score [16]: -0.104
composite z-score [17]: 0.0062
composite z-score [18]: -0.287
composite z-score [19]: 0.625
composite z-score [20]: -0.182

CCOc1cc(C(O)C2C=CC3C(=O)N(c4ccccc4)C(=O)C3N2Nc2ccc(C#N)cc2)ccc1O (stereo not given)
composite z-score [1]: 0.146
composite z-score [2]: 1.3
composite z-score [3]: 0.643
z-score [4]: 0.751 (inactive)
composite z-score [5]: 0.0415
composite z-score [6]: -0.0102
composite z-score [7]: -0.209
composite z-score [8]: 0.472
composite z-score [9]: -0.454
composite z-score [10]: 0.713
composite z-score [11]: 0.0289
z-score [12]: -0.131
composite z-score [13]: -0.0669
composite z-score [14]: 1.81
composite z-score [15]: 0.0646
composite z-score [16]: -0.261
composite z-score [17]: -0.315
composite z-score [18]: 0.0582
composite z-score [19]: 0.562
composite z-score [20]: 1.28

CC(=O)c1ccc(C(O)C2C=CC3C(=O)N(c4ccccc4)C(=O)C3N2Nc2ccc(C#N)cc2)cc1 (stereo not given)
composite z-score [1]: 0.45
composite z-score [2]: 0.204
composite z-score [3]: 0.764
z-score [4]: 0.744 (inactive)
composite z-score [5]: -0.0433
composite z-score [6]: 0.582
composite z-score [7]: 0.262
composite z-score [8]: 0.133
composite z-score [9]: -0.594
composite z-score [10]: 0.443
composite z-score [11]: 0.909
z-score [12]: -0.0483
composite z-score [13]: 0.0172
composite z-score [14]: 1.11
composite z-score [15]: 0.586
composite z-score [16]: -0.172
composite z-score [17]: 0.149
composite z-score [18]: -0.409
composite z-score [19]: 0.142
composite z-score [20]: 1.33

O=C(NCC(F)(F)F)[C@@H]1c2ccccc2C(=O)N(Cc2ccccc2C(F)(F)F)[C@H]1c1ccc(CO)cc1
composite z-score [1]: 1.78
composite z-score [2]: 0.757
composite z-score [3]: 0.805
z-score [4]: -0.335 (inactive)
composite z-score [5]: -0.141
composite z-score [6]: -0.677
composite z-score [7]: -0.79
composite z-score [8]: -0.604
composite z-score [9]: -0.377
composite z-score [10]: 0.547
composite z-score [11]: -0.315
z-score [12]: -0.941
composite z-score [13]: -1.02
composite z-score [14]: 0.0216
composite z-score [15]: 0.792
composite z-score [16]: -0.276
composite z-score [17]: 0.0044
composite z-score [18]: -0.101
composite z-score [19]: -0.121
composite z-score [20]: -0.695

C=CCOC(=O)[C@H]1[C@@H]2C(=O)O[C@@H](c3ccccc3)[C@@H](c3ccccc3)N2[C@@H](c2ccc(OCCOC(=O)[C@H]3C[C@H]4C(=O)N[C@@H](CCCCNC(C)=O)C(=O)N4[C@H]3c3ccc(O)cc3)cc2)[C@]12C(=O)Nc1ccccc12
composite z-score [1]: 0.611
composite z-score [2]: 0.258
composite z-score [3]: 0.493
z-score [4]: -1.18 (inactive)
composite z-score [5]: 0.776
composite z-score [6]: 1.28
composite z-score [7]: 0.915
composite z-score [8]: 0.932
composite z-score [9]: 1.31
composite z-score [10]: 0.351
composite z-score [11]: 0.94
z-score [12]: -0.103
composite z-score [13]: 0.594
composite z-score [14]: 1.03
composite z-score [15]: 0.328
composite z-score [16]: -0.124
composite z-score [17]: 0.157
composite z-score [18]: 0.0322
composite z-score [19]: 1.67
composite z-score [20]: 1.89
